Hits are enriched below; roughly 2.9% of the tested compounds scored in any of these assays.
D3 ag: qHTS of D3 Dopamine Receptor Agonist: qHTS; AID 652048, 2013; 410,000 compounds, 0.58% hits; D3R DiscoveRx beta-arrestin cells, luminescence, 90 min; max activation, %; in the data active = max activation above about 30%
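Agonist-mode cell screen: cells plated at 1500/well and incubated overnight at 37 °C, then exposed to library compounds for 90 min at 37 °C. Detection reagent was added for 30–60 min at room temperature, and luminescence was read.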
D3 antag: qHTS of D3 Dopamine Receptor Antagonist: qHTS; D(3) dopamine receptor (Homo sapiens), P35462; D3R cells, DiscoveRx beta-arrestin luminescence, antagonist mode; active compounds read low; max response, negative = inhibition, %; 360,000 compounds, 2.5% hits; AID 652054, 2013; in the data active = max response below about -50%; inconclusive = no clear call, values can overlap the other calls
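Cells plated overnight at 1500 cells/well, then exposed to library compounds with dopamine controls for 90 minutes at 37 degrees C. DiscoveRx reagent added for 30–60 minutes at room temperature; luminescence read, quantitative HTS format.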
TRPML1 ag: qHTS for Agonists of the Human Mucolipin Transient Receptor Potential 1 (TRPML1); Mucolipin-1 (Homo sapiens), Q9GZU1; TRPML1-expressing cells, Ca2+ dye fluorescence, FDSS; activation, % (test concentration not listed); 410,000 compounds, 0.12% hits; AID 624414, 2012; in the data active = activation above about 50%; inconclusive = mostly about 30% to 49%
Target sequence (Q9GZU1 whole entry, looked up): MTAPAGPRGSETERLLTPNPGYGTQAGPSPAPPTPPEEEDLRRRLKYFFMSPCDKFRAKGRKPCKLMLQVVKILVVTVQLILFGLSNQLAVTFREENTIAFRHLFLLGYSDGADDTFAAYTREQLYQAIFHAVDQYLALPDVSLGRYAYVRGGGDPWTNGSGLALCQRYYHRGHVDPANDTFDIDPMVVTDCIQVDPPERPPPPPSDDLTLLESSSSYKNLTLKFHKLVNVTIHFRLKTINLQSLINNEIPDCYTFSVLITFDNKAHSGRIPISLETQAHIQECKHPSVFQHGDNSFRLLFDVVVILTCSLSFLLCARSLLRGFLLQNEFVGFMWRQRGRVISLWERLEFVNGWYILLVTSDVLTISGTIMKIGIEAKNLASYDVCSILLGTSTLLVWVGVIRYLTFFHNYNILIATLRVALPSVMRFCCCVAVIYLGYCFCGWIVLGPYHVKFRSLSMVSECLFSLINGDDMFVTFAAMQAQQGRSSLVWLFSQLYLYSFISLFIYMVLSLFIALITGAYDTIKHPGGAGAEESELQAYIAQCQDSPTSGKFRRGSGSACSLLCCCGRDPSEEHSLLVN
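Tetracycline-induced TRPML1-DL cells are seeded and incubated overnight before loading with a no-wash Ca2+ dye and quencher. Agonist activity is taken from the 110 s fluorescence read following compound pin-transfer on an FDSS, before EC80 54-4 challenge.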
TRPML1 blocker: qHTS for Inhibitors of the Human Mucolipin Transient Receptor Potential 1 (TRPML1); AID 624415, 2012; Mucolipin-1 (Homo sapiens), Q9GZU1; 390,000 compounds, 0.02% hits; TRPML1-inducible cells, Ca2+ dye fluorescence, FDSS; active compounds read low; inhibition of EC80 agonist-evoked calcium signal; activity change, negative = inhibition, % (concentration not given with the values); in the data active = activity change below about -50%; inconclusive = between about -30% and that limit;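 note: stimulus is agonist 54-4 at its EC80 concentration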
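Calcium fluorescence in TRPML1-DL cells induced overnight with Tet: a 110 s read after compound pin addition, then a 110 s antagonist read after challenge with 54-4 at 4 uM final (EC80).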
Hits are given with their value; - = inactive; ? = inconclusive; . = no result given.

SMILES | D3 ag | D3 antag | TRPML1 ag | TRPML1 blocker
COc1cc(OC)c(OC)cc1CCC(C)NCCC(c1ccccc1)c1ccccc1 (stereo not given) | - | -71 | - | -
O=c1c(N=Nc2ccc(O)cc2)c(-c2ccccc2)[nH]n1-c1ccc([N+](=O)[O-])cc1 | - | -70.3 | - | -
CSc1nn(Cc2ccc(F)cc2)c(N)c1S(=O)(=O)c1ccc(Cl)cc1 | - | . | - | -
CC(C)(C)n1ncc2c(=O)n(Cc3cccc(Oc4ccccc4)c3)cnc21 | . | . | - | -
CCCCn1nnnc1C(c1ccnc2ccccc12)N1CCN(C/C=C/c2ccccc2)CC1 (stereo not given) | - | - | - | -
C=CCc1ccccc1OCCn1ccnc1 | - | -51.8 | - | -
Cc1cccc(N=Cc2cc3c(cc2[N+](=O)[O-])OCO3)c1 | - | - | - | -
COc1ccc2c(c1)CC(N1CCN(C)CC1)c1cc(OC)ccc1S2 (stereo not given) | - | -94.3 | - | -
CC(=O)N[C@@H]([C@@H](O)[C@H](O)[C@H](O)CO)[C@@H](O)CC(=O)C(=O)O | - | . | . | .
CC(C)(C)c1ccc(OCCNCc2ccccc2)cc1 | - | -53 | - | -
CCCC1=Nc2cc(C(=O)NC3CCCCC3)ccc2Sc2ccc(C)cc21 | - | . | - | -
O=C(Nc1c2c(nn1-c1ccc(Cl)cc1)CS(=O)(=O)C2)c1cccc(Cl)c1 | - | . | - | -
CN1CCC(C2(O)c3ccccc3CSc3sccc32)CC1 (stereo not given) | - | -67 | - | -
COc1ccccc1-c1cc(C(F)(F)F)nc(S(=O)(=O)CCCC(=O)N2CCCCC2C)n1 (stereo not given) | - | -88 | - | -
O=C1CC(c2ccccc2)CC(O)=C1C=Nc1ccccc1Cl (stereo not given) | - | -81 | - | -
Cc1ccc(NC(=O)Cn2c(=O)n(Cc3ccco3)c(=O)c3oc4ccccc4c32)cc1C | - | . | - | -
CCCNC(=O)C1(C)CCCN(C(=O)c2ccc3c(c2)CCO3)C1 (stereo not given) | - | - | - | .
CCc1ccc(N=C2NC(=O)/C(=C/c3cc(OC)c(O)c(OC)c3)S2)cc1 | - | - | . | .
Cc1ccc(OCCN2CCN(C(=O)CCC(=O)Nc3nnc(C(C)C)s3)CC2)cc1 | 33 | - | - | -
COc1cccc2c1C(=O)/C(=C\c1ccc(N(C)C)cc1)C2 | . | . | 62 | .
COc1ccc(OC)c(NC(=S)Nc2ccccc2)c1 | - | - | - | -
CCN1CCN(C(=O)C2c3cc(OC)c(OC)cc3C(=O)N3CCc4ccccc4C23)CC1 (stereo not given) | - | - | - | -
O=C(NCc1cccnc1)/C(=C/c1ccc(Cl)cc1)NC(=O)c1ccccc1 | - | - | - | -
O=C(NCc1ccccc1)c1[nH]c(C(F)(F)F)nc1-c1ccccc1 | 65.1 | - | - | .
O=c1[nH]cnc2n[nH]nc12 | . | . | - | .
SMILES | D3 ag | D3 antag | TRPML1 ag | TRPML1 blocker
CCOC(=O)C1(CCOc2ccccc2)CCN(Cc2cccc3nonc23)CC1 | - | -89 | - | -
Cn1c(-c2c(N)n(CCc3ccccc3)c3nc4ccccc4nc23)nc2ccccc21 | 46 | - | - | -
CC1(C)CC(NS(=O)(=O)c2ccc(F)cc2)CC(C)(C)N1 | - | -58 | - | -
COc1cc(OC)c(OC)cc1/C=c1\[nH]c(=O)/c(=C/c2cc(OC)c(OC)cc2OC)[nH]c1=O | . | . | - | .
COc1ccc(C(=O)N/N=C/c2cn[nH]c2-c2ccc(OC)cc2OC)cc1 | - | - | - | -
Cc1ccccc1N1CC(c2nc3ccccc3n2Cc2ccc(Br)cc2)CC1=O (stereo not given) | - | . | - | -
OC(CNCC1COc2ccccc2O1)COCc1cccs1 (stereo not given) | - | -71 | - | -
O=C(O)CCN1CCc2ccccc2C1c1ccncc1 (stereo not given) | - | -58 | - | -
O=C(CCOc1ccccc1)Nc1ccccc1[N+](=O)[O-] | - | - | - | -
Cc1cccc(C(=O)Nc2nc3c(s2)CCCC3)c1 | - | . | - | -
N=c1sccn1CC(=O)N1CCc2ccccc21 | - | -65.2 | - | -
Cc1nc(Nc2ccc3c(c2)OCO3)c2oc3ccccc3c2n1 | - | -54 | - | -
CCOC(=O)C1(Cc2ccccc2C(F)(F)F)CCN(C(C)CCn2cccn2)CC1 (stereo not given) | - | -50.5 | - | -
C(=C\c1nc2ccccc2o1)/c1ccc2c(c1)OCO2 | . | . | - | .
COc1ccc(C(=O)/C=C/Sc2nc3ccccc3o2)cc1 | - | -104.7 | - | -
CCOC(=O)C1CCCN(Cc2ccccc2C)C1 (stereo not given) | - | -63.6 | - | -
CN(C)c1ccc(/C=C\C=C/c2ccnc3ccccc23)cc1 | . | . | - | .
O=C(CC1NCCc2ccccc21)Nc1ccccc1 (stereo not given) | - | -74 | - | -
O=C1CC(=O)OC(c2ccc([N+](=O)[O-])cc2)O1 | - | -87 | - | -
Cc1cc(C)c2c(CC(=O)Nc3ccc(S(=O)(=O)N4CCCC(C)C4)cc3)coc2c1 (stereo not given) | - | . | - | -
Cc1cc(NC(=O)CCN2CCC(C)CC2)ccc1Br | - | -106 | - | -
O=C1/C(=C/c2cccc(O)c2)SC(=S)N1CC1CCCO1 (stereo not given) | - | - | - | -
CCCCOc1ccccc1C1CC(=O)Nc2ccc3ccccc3c21 (stereo not given) | - | . | - | -
CCOC(=O)c1c(NC(=O)CSc2nnc(N)s2)sc(C)c1-c1ccc(C)cc1 | 43 | - | - | -
COc1cc(OC)c(C#N)c(S(=O)(=O)Cc2ccccc2)c1 | - | - | - | -
S=c1nc(-c2cccc(Cl)c2)[nH][nH]1 | - | -55 | - | -
NS(=O)(=O)c1ccc(NC(=S)NC(=O)c2ccc(-c3ccccc3)cc2)cc1 | 38.3 | - | - | -
Cc1ccc(OCC(O)CN2CCN(CC(O)COc3ccc(C)cc3)CC2)cc1 (stereo not given) | - | ? | - | -
Cc1ccc2c(/C=C/c3ccc(N(C)C)cc3)ccnc2c1 | . | . | - | .
Clc1ccc(-c2nc(Cc3ccccc3)no2)cc1 | - | - | - | -
